Reference: PubChem BioAssay (NCATS)
“And” between values parts separate entries of the source, which are not always exact repeats. Equal entries are not always repeated. Records with an inconclusive call do not appear. A structure can be active in one record and inactive in another. The source made the active and inactive calls. Unless noted, calls follow the shape of the dose curve; as a rule, active = well fitted curve in the direction sought with a large enough effect; inconclusive = small, poorly fitted or top-dose-only effect, or another doubt; inactive = no such curve, though single readings can be large; an effect the other way counts as inactive or inconclusive.

Experiments:
[1] = biological target: Cytochrome P450 2C9 (Homo sapiens) (UniProt P11712); assay: Cytochrome P450 family 2 subfamily C member 9 (CYP2C9) small molecule antagonists: luciferase biochemical (cell-free) qHTS assay (AID 1645842; active = well fitted curve in the direction sought with a large enough effect in the repeat runs; an effect the other way counts as inactive or inconclusive; also: nearly all actives have a fitted effect of over 55% in size; also: potency is read from the fitted curve at half-maximal effect; as to activity change, negative = inhibition: % is scaled to controls: 0 for no effect and ±100 for the full control effect)
Method in brief: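 P450-Glo CYP2C9 system: proluciferin substrate with enzyme in mix containing 0.4% BSA, 10 min at room temperature, then NADPH regeneration solution added and incubated 1 h at 37C. Detection reagent stopped reaction; luminescence read after 20 min as RLU.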

[2] = Primary qHTS for inhibitors of nuclear receptor binding SET domain protein 2 (NSD2) in an isogenic RCH-ACV NSD2 p.E1099K mutant (9B) (AID 1645876); also: nearly all actives have a fitted effect of over 70% in size; also: potency is read from the fitted curve at half-maximal effect
[3] = Primary qHTS for inhibitors of nuclear receptor binding SET domain protein 2 (NSD2) in an RCH-ACV wild type WT cells (2C) (AID 1645877); also: nearly all actives have a fitted effect of over 70% in size; also: potency is read from the fitted curve at half-maximal effect
[4] = biological target: Catechol O-methyltransferase (Homo sapiens) (UniProt P21964); assay: Confirmatory Screen for Target Class Profiling of Small Molecule Inhibitors of Methyltransferases (AID 1745852; calls by dose curve; also: potency is read from the fitted curve at half-maximal effect; as to activity change, negative = inhibition: % is scaled to controls: 0 for no effect and ±100 for the full control effect); conditions: MTase-Glo luminescence, SAH detection, recombinant enzyme; measured here: COMT max response; stronger effect = lower value
[5] = biological target: Guanidinoacetate N-methyltransferase (Homo sapiens) (UniProt Q14353); assay: as above; conditions: activity change, negative = inhibition: at 57.3 µM (top of the series) unless noted
[6] = biological target: Nicotinamide N-methyltransferase (Homo sapiens) (UniProt P40261); assay: as above; conditions: MTase-Glo luminescence, SAH detection, recombinant enzyme; measured here: NNMT max response; stronger effect = lower value
[7] = biological target: Phenylethanolamine N-methyltransferase (Homo sapiens) (UniProt P11086); assay: as above; conditions: MTase-Glo luminescence, SAH detection, recombinant enzyme; measured here: PNMT max response; stronger effect = lower value
[8] = NCATS anti-infectives library activity on HEK293 viability as a counter-qHTS vs the C. elegans viability qHTS (AID 1745854);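 also: HEK293 cells exposed to compounds for 24 hr before the viability read; % is scaled to controls: 0 for no effect and ±100 for the full control effect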
Method in brief: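 Compound titrations (final up to 41.7 uM) were incubated with HEK293 cells for 24 hr at 37C under 5% CO2. Viable cells were quantified with CellTiter-Glo after 10 min at ambient temperature.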

Sequence of Catechol O-methyltransferase (Homo sapiens) (P21964 whole entry, looked up): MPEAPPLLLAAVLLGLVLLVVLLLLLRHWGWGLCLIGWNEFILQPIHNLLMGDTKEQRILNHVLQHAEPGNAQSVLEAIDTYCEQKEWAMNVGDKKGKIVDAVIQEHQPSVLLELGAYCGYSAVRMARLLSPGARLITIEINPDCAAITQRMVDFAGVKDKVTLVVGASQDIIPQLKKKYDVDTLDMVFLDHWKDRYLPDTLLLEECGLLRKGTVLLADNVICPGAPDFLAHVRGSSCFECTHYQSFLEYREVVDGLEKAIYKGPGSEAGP
Sequence of Phenylethanolamine N-methyltransferase (Homo sapiens) (P11086 whole entry, looked up): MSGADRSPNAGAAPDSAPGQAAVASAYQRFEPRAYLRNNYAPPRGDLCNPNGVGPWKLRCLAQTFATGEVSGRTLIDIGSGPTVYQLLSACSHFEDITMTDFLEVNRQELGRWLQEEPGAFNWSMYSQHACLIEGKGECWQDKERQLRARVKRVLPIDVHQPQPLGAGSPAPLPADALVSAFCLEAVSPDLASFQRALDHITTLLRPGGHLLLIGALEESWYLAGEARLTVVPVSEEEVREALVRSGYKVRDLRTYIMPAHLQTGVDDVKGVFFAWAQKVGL
Sequence of Cytochrome P450 2C9 (Homo sapiens) (P11712 whole entry, looked up): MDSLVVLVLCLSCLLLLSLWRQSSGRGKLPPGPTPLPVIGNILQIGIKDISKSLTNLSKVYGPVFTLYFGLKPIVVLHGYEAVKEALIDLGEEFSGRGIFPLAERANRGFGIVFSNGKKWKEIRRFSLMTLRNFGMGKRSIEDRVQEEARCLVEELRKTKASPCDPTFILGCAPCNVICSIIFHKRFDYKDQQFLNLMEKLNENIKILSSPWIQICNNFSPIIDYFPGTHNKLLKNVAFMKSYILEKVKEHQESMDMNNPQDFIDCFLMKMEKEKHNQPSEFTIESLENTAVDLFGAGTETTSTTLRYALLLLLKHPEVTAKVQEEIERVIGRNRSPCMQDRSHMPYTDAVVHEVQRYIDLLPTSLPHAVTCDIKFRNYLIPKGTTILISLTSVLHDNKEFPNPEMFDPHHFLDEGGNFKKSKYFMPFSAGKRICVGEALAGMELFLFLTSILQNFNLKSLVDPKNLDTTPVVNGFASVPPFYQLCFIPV
Sequence of Nicotinamide N-methyltransferase (Homo sapiens) (P40261 whole entry, looked up): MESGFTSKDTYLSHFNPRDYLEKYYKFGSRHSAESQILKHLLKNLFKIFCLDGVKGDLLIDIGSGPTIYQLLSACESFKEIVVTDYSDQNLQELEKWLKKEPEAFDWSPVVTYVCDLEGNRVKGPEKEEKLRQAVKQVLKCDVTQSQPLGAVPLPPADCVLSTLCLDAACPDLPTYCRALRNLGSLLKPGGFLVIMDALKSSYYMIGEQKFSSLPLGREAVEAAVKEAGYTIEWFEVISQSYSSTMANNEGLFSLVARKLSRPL

SMILES | Potency [1] | Potency [2] | Potency [3] | activity [4] [%] | activity change, negative = inhibition [5] | activity [6] [%] | activity [7] [%] | outcome [8] | Potency [5]
Nc1ncnc2c1c(-c1ccc(Oc3ccccc3)cc1)nn2[C@@H]1CCCNC1 | inactive | 1.63 µM (active) | 2.3 µM (active) | -13.8 | -5.27% | -54 | -19 | – | –
COc1ccccc1OCCNCC(O)CCOc1cccc2[nH]c3ccccc3c12 (stereo not drawn) | 0.301 µM (active) | 18.3 µM (active) | 14.5 µM (active) | -5.33 | 2.56% | -4.12 | -93.1 | – | –
Cc1onc(-c2ccccc2)c1C(=O)N1CCN(c2ccc([N+](=O)[O-])cc2Cl)CC1 | 9.52 µM (active) | inactive | inactive | – | – | – | – | inactive | –
COc1cc2ncnc(Nc3cccc(I)c3)c2cc1OC | 13.5 µM (active) | 16.3 µM (active) | 14.5 µM (active) and inactive | -55.8 | – | -40.1 | -56.9 | – | 34.1 µM (active)
CN1CCN(Cc2ccc(NC(=O)Cc3ccc(Oc4cc(NC(=O)C5CC5)ncn4)cc3)cc2C(F)(F)F)CC1 | 19 µM (active) | 0.649 µM (active) | 0.817 µM (active) | -8.91 | 0.726% | -29.5 | -13.7 | – | –
CN1CC2CN(c3ccc4oc5ccccc5c(=O)c4c3)CC2C1 (stereo not drawn) | inactive | – | 12.6 µM (active) | – | – | – | – | – | –
Cn1cc(-c2ccc(F)c(C(F)(F)F)c2)nc1C1CCN(c2ncnc3[nH]ncc23)CC1 | inactive | inactive | inactive | 2.12 | 1.12% [at 9.47 µM] | -37.5 | -1.21 | – | –
Fc1ccc(N2CCCCC2)c(NC(=S)c2ccncc2)c1 | 6.01 µM (active) | 10.3 µM (active) | 12.9 µM (active) | -6 | 2.26% | -9.58 | -11.8 | – | –
COc1cc(N2CCC(N)CC2)ccc1Nc1ncc(Cl)c(-c2c[nH]c3ccccc23)n1 | 3.01 µM (active) | 1.45 µM (active) and 1.66 µM (active) | 1.63 µM (active) and 2.35 µM (active) | -32.1 | – | -35.8 | -27 | – | 24.1 µM (active)
Cc1c(OCc2cccc(-c3ccc(C(=O)O)cc3)c2)cc2c(c1C)C(=O)C(C1CCCC1)C2 (stereo not drawn) | 19 µM (active) | inactive | inactive | -4.94 | -6.27% | -40.4 | -6.25 | – | –
Cc1cc(NC(=O)NCCN2CCC(O)(Cc3ccccc3)CC2)c2ccccc2n1 | inactive | inactive | inactive | -2.12 | 0% | 2.4 | 0.991 | – | –
COc1cc(/C=N\NC(=O)c2ccc3c(c2)OCO3)ccc1OCc1ccccc1 | 2.39 µM (active) | inactive | inactive | -3.52 | 1.69% | -20.5 | -1.07 | – | –
CN(C)C(=O)Nc1cccc(-c2ccc(N(C)C)cc2)c1 | 23.9 µM (active) | inactive | inactive | – | – | – | – | inactive | –
Cc1nc(C#Cc2ccnc(Cl)c2)c(C)n1-c1ccc(F)cc1 | inactive | 11.5 µM (active) | 11.5 µM (active) | -47.3 | – | -47.6 | -47.9 | – | 30.4 µM (active)
CCCNCCc1ccc(NS(=O)(=O)c2ccc(OC(F)(F)F)cc2)cc1 | 8.49 µM (active) | – | 14.5 µM (active) | – | – | – | – | – | –
COC(C)(C)CCn1nc(Nc2c(C)cccc2C)c2cnc(Nc3ccc(OCCN4CCCC4)c(F)c3)nc21 | 6.01 µM (active) | 103 nM (active) and 263 nM (active) | 163 nM (active) and 468 nM (active) | -6.73 | 0% | -23.2 | -4.06 | – | –
O=C1NC(=O)C(c2cnc3ccccn23)=C1c1cn2c3c(cc(F)cc13)CN(C(=O)N1CCCCC1)CC2 | 12 µM (active) | 5.2 nM (active) and 9.3 nM (active) | 5.2 nM (active) and 10.5 nM (active) | -28.3 | -13.3% | -51.2 | -20.8 | – | –
N#Cc1ccc(COC[C@H]2O[C@@H](n3c(NCc4ccc(Cl)c(Cl)c4)nc4c(N)ncnc43)[C@H](O)[C@@H]2O)cc1 | 10.7 µM (active) | 14.8 µM (active) | 9.34 µM (active) | -4.68 | – | -79.6 | -74.2 | – | 23.5 µM (active)
C=CC(=O)Nc1cccc(Nc2nc(Nc3ccc(OCCOC)cc3)ncc2F)c1 | 3.38 µM (active) | 3.72 µM (active) | 3.72 µM (active) | -40.1 | – | -65.2 | -40.1 | – | 27.1 µM (active)
COc1ccc(NC(=O)c2ccc(C(=N)N(C)C)cc2)c(C(=O)Nc2ccc(Cl)cn2)c1 | 3.79 µM (active) | inactive | inactive | – | – | – | – | inactive | –
CCC(CC)C(c1ccc(Nc2nc3ccccc3s2)cc1)n1cncn1 (stereo not drawn) | 0.952 µM (active) | 18.6 µM (active) | 18.6 µM (active) | -3.56 | -4.47% | -14.5 | -5.31 | – | –
